Screens as filed in PubChem BioAssay.
Sampled rows, rich in hits. Any-hit rate of the full collection: about 19%.
TDP1 cell noCPT: qHTS for Inhibitors of human tyrosyl-DNA phosphodiesterase 1 (TDP1): qHTS in cells in absence of CPT; DT40 Tdp1-/- hTDP1 cells, no CPT, ATP luminescence, 48 h; Potency, µM (series often up to 46.2 µM), without a hit: at the top dose activity change, negative = growth inhibition, usual class: inhibitors; actives 15% (n = 420,000); AID 686978, 2013; note: nearly all actives have a fitted effect of over 55% in size
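Seeded 400 DT40-hTDP1 cells/well (vehicle DMSO, no 20 nM CPT); pinned compounds; ≥48 hr at 37 °C; CellTiter-Glo luminescence as viability measure.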
TDP1 cell CPT: growth inhibition of DT40 Tdp1-/-;hTDP1 cells with camptothecin (screen for TDP1 inhibitors); chicken DT40 Tdp1-/-;hTDP1 cells + 20 nM CPT, ATP luminescence, 48 h; Potency, µM (titrated, usually from 46.2 µM), without a hit: at the top dose activity change, negative = growth inhibition, actives largely listed as inhibitors; actives 12% (n = 420,000); AID 686979; note: nearly all actives have a fitted effect of over 55% in size
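Chicken DT40 Tdp1-/- cells stably complemented with human TDP1 were seeded at 400 cells/well in medium containing 20 nM camptothecin, exposed to pin-transferred compounds, and grown at 37 °C for at least 48 hr. Viability was read as ATP luminescence.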
HT1080-NT tox: kills 2HG-producing HT-1080-NT fibrosarcoma cells; HT-1080-NT fibrosarcoma viability, CellTiter-Glo ATP luminescence, 48 h; actives 1.6% (n = 360,000); Potency, µM (top dose mostly 46.1 µM), for inactives: at the highest dose activity, negative = less viability, usual class: cytotoxic;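 note: NT is the 2HG producing partner of a matched IDH1 knockdown line; 0% = DMSO-treated cells and -100% = media-only wells without cells; nearly all actives have a fitted effect of over 55% in size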
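Fibrosarcoma NT cells, 750 per well in 5% FBS RPMI, were exposed to compound for 48 hours. Viability: CellTiter-Glo luminescence.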
KB-V1 MDR tox: kills drug-selected multidrug resistant KB-V1 cells. KB-V1 MDR cells viability, CellTiter-Glo, 72 h. Potency, µM (highest dose often 46.1 µM), actives largely listed as cytotoxic. actives 3.4% (n = 400,000). AID 1347076; note: nearly all actives have a fitted effect of over 60% in size
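KB-V1, DMEM (no phenol red) + 10% FBS; cpd pin-transferred, titration series; 72 h, 37 degrees C; CellTiter-Glo, luminescence. Data normalized, curve-fit.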
KB-3-1 cytotox: kills parental KB-3-1 adenocarcinoma cells | KB-3-1 viability, CellTiter-Glo ATP luminescence, 72 h | Potency, µM (doses to about 46.1 µM), actives largely listed as cytotoxic | actives 1.4% (n = 400,000) | AID 1347075; note: nearly all actives have a fitted effect of over 60% in size
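Luminescent ATP read-out (CellTiter-Glo) measures survival of drug-naive KB-3-1 cells after 72 h compound exposure at 37 °C. Titration series was screened from lowest to highest concentration, with DMSO vehicle plates as background controls.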
HT1080 IDH1KD tx: kills HT-1080 cells with IDH1 knockdown; Potency, µM (doses to about 46.1 µM), without a hit: at the highest dose activity, negative = toxicity, most hits filed as cytotoxic; HT-1080 IDH1 knockdown viability, ATP luminescence, 48 h; actives 2% (n = 360,000);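 note: 0% = DMSO wells and -100% = cell-free medium wells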
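IDH1KD HT-1080 cells, 750/well, RPMI + 5% FBS; compound pinned after 2 h settling; 48 h, 37 °C; CellTiter-Glo luminescence; % activity normalised to DMSO and no-cell wells; curves fitted, classed by r2 and efficacy.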
The depositor's hits bear a star; i = inactive; u = inconclusive; x = no result shown; [ ] = another dose, or the depositor's remark. Calls come from the whole dose curve; as a rule, active = well fitted curve in the direction sought with a large enough effect; inconclusive = small, poorly fitted or top-dose-only effect, or another doubt; inactive = no such curve, though single readings can be large; an effect the other way counts as inactive or inconclusive. Unless noted, % is set by controls: 0 for no effect and ±100 for the full control effect; potency is the fitted concentration of half-maximal effect.

SMILES	TDP1 cell noCPT	TDP1 cell CPT	HT1080-NT tox	KB-V1 MDR tox	KB-3-1 cytotox	HT1080 IDH1KD tx
COc1cccc(C(N)=O)c1OC(=O)Cc1ccccc1F	-27%	8%	12%	i	i	1%
c1ccc2c(c1)nnn2CNc1nccs1	-33%	9.2µM*	-3%	i	i	-2%
O=C(Nc1ccc(N2CCOCC2)c(Cl)c1)c1ccc(-n2cnnc2)cc1Cl	-23%	u	12%	x	x	7%
COc1cccc(-n2nnc3c(=O)n(CC(=O)N4CCC(Cc5ccccc5)CC4)cnc32)c1	u	u	5%	5.2µM*	u	17%
COc1ccc(Oc2ncc3nc(-c4cccs4)c(=O)n(Cc4cccc(OC)c4)c3n2)cc1	-21%	-1%	x	x	x	x
CCC1CN(C(=O)N2CCC(C(=O)N3CCN(c4ccccc4F)CC3)CC2)c2ccccc2O1 (configuration not stated)	16µM*	16µM*	x	x	x	x
Cc1ccc(NC(=O)c2cccc(S(=O)(=O)N3CCN(c4ccc(F)cc4)CC3)c2)nc1	u	15µM*	u	u	16µM*	u
Cc1cscc1-c1cc2nc(NCCCN(C)C)n(C)c(=O)c2s1	u	16µM*	u	i	i	u
CCCCOc1c(Br)cc(CNCCCN2CCOCC2)cc1OC	13µM*	u	-28%	u	i	u
CCOc1cc(C#N)c(NC(=O)c2ccc(OC)c(S(=O)(=O)N3CCN(c4ccccc4)CC3)c2)cc1OCC	u	u	x	i	i	x
CCc1ccc(NCc2cc3cc4c(cc3n(CC(=O)Nc3ccccc3C)c2=O)OCCO4)cc1	x	x	x	i	i	x
COc1ccc(-c2nc(NC(=O)CCNC(=O)c3ccco3)sc2C)cc1	18µM*	23µM*	-5%	i	i	-2%
CCOC(=O)c1cc(C)n(CC2CCC(C(=O)Nc3cccc(C)c3)CC2)c1C (configuration not stated)	u	18µM*	x	x	x	x
CC(=O)NC(C)c1nc2ccccc2n1Cc1ccccc1Cl (configuration not stated)	u	u	x	i	i	x
CS(=O)(=O)Nc1ccc(N2CCN(c3ccc(C(F)(F)F)cn3)CC2)nc1	u	u	-11%	i	i	u
Cc1cccc(CN2[C@H](CO)C=CS2(=O)=O)c1	27%	7%	16%	i	i	21%
Cc1ccc(-n2nc(C(=O)Nc3ccc(F)cc3Cl)c(=O)n(C)c2=O)cc1	-12%	-1%	x	i	i	x
CNc1ncnc2ccc(-c3cccc(OC)c3)cc12	23µM*	16µM*	x	x	x	x
CCCCCn1c(SCC#N)nc2cc(C(=O)NCC3CCCO3)ccc2c1=O (configuration not stated)	23µM*	u	-1%	i	i	0%
Cc1cccc(Cn2cnc3c(nnn3Cc3ccc(Cl)cc3)c2=O)c1	16µM*	u	u	i	i	-15%
COc1ccc(NC(=O)C(c2ccccc2)N2CCN(c3ccccn3)CC2)cc1Cl (configuration not stated)	u	23µM*	-1%	i	i	-1%
COc1ccc(-n2nc(C(=O)N3CCN(c4cccc(C)c4C)CC3)c3c4ccccc4n(C)c3c2=O)cc1Cl	-10%	11%	x	u	u	x
Cn1cc(C(=O)c2ccc(Cl)cc2Cl)cc1C(=O)N/N=C(\N)COc1ccc(Cl)cc1	u	u	u	u	u	16µM*
CCOC(=O)C[N+](C)(C)CCOC1CC2CCC1(C)C2(C)C (configuration not stated)	7.3µM*	16µM*	0%	i	i	0%
COc1ccc(-c2cn3c(C)c(C(=O)NC(C)(C)C)sc3n2)cc1	u	u	2%	i	i	-10%
SMILES	TDP1 cell noCPT	TDP1 cell CPT	HT1080-NT tox	KB-V1 MDR tox	KB-3-1 cytotox	HT1080 IDH1KD tx
Cc1cccc(OCc2nc(CC(=O)Nc3ccc(Cl)cc3)cs2)c1	u	21µM*	x	i	i	x
COc1cccc(C(O)c2nc(-c3ccc(Cl)cc3)cs2)c1 (configuration not stated)	u	u	u	i	i	u
COc1cc2c(C(=O)N(C)c3cc(Cl)ccc3OC)cn(CC(C)C)c(=O)c2cc1OC	8.2µM*	9.2µM*	x	u	i	x
Cc1ccc(NC(=O)c2c(C)oc3ncnc(N4CCCCC4)c23)c(C)c1	u	18µM*	x	x	x	x
COc1cc(C(=O)N2CCN(c3ccccc3F)CC2)ccc1OCC(=O)N1CCOCC1	7%	-8%	-7%	i	i	12%
O=C(C[n+]1cccc2cc(Cl)ccc21)c1ccc2c(c1)CCCC2	-5%	-24%	x	i	i	x
CC(C)Cc1nccs1	-1%	3%	15%	i	i	3%
O=P(Cc1ccccc1)(Cc1ccccc1)c1ccccc1	u	u	1%	18µM*	i	-7%
COc1ccc(CNC(=O)c2ccc(CS(=O)Cc3cccc(Cl)c3)o2)cc1 (configuration not stated)	-23%	u	5%	u	i	0%
